Six molecules from PubChem BioAssay (NCATS) can be followed below.

Experiment [1] in a line: qHTS drug screen for cell cycle checkpoint inhibitors in PARPi-resistant BRCA-mutant ovarian cancer cell lines. (AID 1963452; calls by dose curve). The following applies: PEO1/OlaR viability, CellTiter-Glo luminescence, 96 h, stronger effect = lower value. In outline: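 PEO1, PEO4 and PEO1/OlaR ovarian cancer cells, 600 per well, exposed 96 h at 37C to a dilution series. Viability read by CellTiter-Glo luminescence, normalized to DMSO and empty wells; activity summarized as Z-AUC.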
A general note: Quantitative high-throughput screening tests each substance at several concentrations.

Experiment [2] in a line: qHTS for identification of novel therapeutic agents for treatment of microphthalmiaassociated transcription factor (MiT) renal cell carcinoma (RCC) (AID 1963991). The following applies: CellTiter-Glo, 48 h, stronger effect = lower value. An outline of the steps: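 Curves over 11 concentrations were fitted to CellTiter-Glo luminescence, scaled between empty wells (0%) and DMSO (100%) viability. Cells were UOK109, UOK124 and UOK145 TFE3-fusion RCC lines at 500/well, exposed 48 hours at 37 C.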

Experiment [3] in a line: qHTS profiling for inhibitors of Plasmodium falciparum proliferation (AID 504749).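 For activity, negative = inhibition: 0% = DMSO vehicle and full inhibition = artemisinin control.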 Note: nearly all actives have a fitted effect of over 60% in size. Note: potency is the fitted concentration of half-maximal effect. The following applies: P. falciparum in erythrocytes, SYBR Green DNA, 72 h. An outline of the steps:
(§1)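 P. falciparum-infected erythrocytes (0.3% parasitemia, 2.5% hematocrit) incubated with compound 72 h at 37 C, 5% CO2. Parasite DNA detected by SYBR Green after lysis, overnight at room temperature; normalised to 0.29 uM artemisinin and DMSO.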

For experiment [4], the system named is 7G8. Described as above. The following applies: P. falciparum in erythrocytes, SYBR Green DNA, 72 h; series mostly up to 28.7 µM. An outline of the steps: as §1
The test system of experiment [5] is AA1029. The experiment is described as above. Particulars: P. falciparum in erythrocytes, SYBR Green DNA, 72 h; series mostly up to 28.7 µM. In outline: as §1
Experiment [6] concerns AS120. The description is as above. Particulars: P. falciparum in erythrocytes, SYBR Green DNA, 72 h; series mostly up to 28.7 µM. In outline:
as §1

Experiment [7] has as its system ATS95. The description is as above. Particulars: P. falciparum in erythrocytes, SYBR Green DNA, 72 h; series mostly up to 28.7 µM. In outline:
as §1

The test system of experiment [8] is C2A. Described as above. The following applies: P. falciparum in erythrocytes, SYBR Green DNA, 72 h; series mostly up to 28.7 µM. An outline of the steps: as §1
Experiment [9] concerns CP185. Described as above. The following applies: P. falciparum in erythrocytes, SYBR Green DNA, 72 h; series mostly up to 28.7 µM. In outline: as §1
Experiment [10] relates to CP192. The experiment is described as above. The following applies: P. falciparum in erythrocytes, SYBR Green DNA, 72 h; series mostly up to 28.7 µM. An outline of the steps:
as §1

Experiment [11] deals with CP194. The description is as above. Particulars: P. falciparum in erythrocytes, SYBR Green DNA, 72 h; series mostly up to 28.7 µM. In outline: as §1
The test system of experiment [12] is CP201. The experiment is described as above. The following applies: P. falciparum in erythrocytes, SYBR Green DNA, 72 h; series mostly up to 28.7 µM. An outline of the steps: as §1
Experiment [13] concerns CP203. The experiment is described as above. The following applies: P. falciparum in erythrocytes, SYBR Green DNA, 72 h; series mostly up to 28.7 µM. An outline of the steps:
as §1

Experiment [14] deals with CP211. Described as above. The following applies: P. falciparum in erythrocytes, SYBR Green DNA, 72 h; series mostly up to 28.7 µM. In outline:
as §1

Experiment [15] concerns CP215. The experiment is described as above. Particulars: P. falciparum in erythrocytes, SYBR Green DNA, 72 h; series mostly up to 28.7 µM. In outline: as §1
For experiment [16], the system named is CP217. Described as above. Particulars: P. falciparum in erythrocytes, SYBR Green DNA, 72 h; series mostly up to 28.7 µM. In outline:
as §1

In experiment [17] the test system is CP237. The description is as above. The following applies: P. falciparum in erythrocytes, SYBR Green DNA, 72 h; series mostly up to 28.7 µM. An outline of the steps:
as §1

The subject of experiment [18] is 3D7. The experiment is described as above. Particulars: P. falciparum in erythrocytes, SYBR Green DNA, 72 h; series mostly up to 28.7 µM. In outline: as §1
Experiment [19] concerns ATS189. Described as above. Particulars: P. falciparum in erythrocytes, SYBR Green DNA, 72 h; series mostly up to 28.7 µM. An outline of the steps: as §1
Experiment [20] deals with CP191. Described as above. The following applies: P. falciparum in erythrocytes, SYBR Green DNA, 72 h; series mostly up to 28.7 µM. In outline:
as §1

Setting [21] is: measured here: PEO1 parental Z-AUC.
Where [22] appears, read: TFE3-RCC UOK109 viability, measured here: UOK109 Z-AUC.
The mark [23] stands for this setting: TFE3-RCC viability, measured here: UOK124 Z-AUC.
[24] abbreviates: TFE3-RCC viability, measured here: UOK145 Z-AUC.
[25] abbreviates: at 12.8 µM (top of the series), parasite line B.
The mark [26] stands for this setting: at 28.7 µM (top of the series), parasite line A.
Where [27] appears, read: at 28.7 µM (top of the series), parasite line B.

Molecules are shown by their SMILES. Records with an inconclusive call do not appear. Activity calls are given as the source filed them. Unless noted, calls come from the whole dose curve; as a rule, active = well fitted inhibition curve with a large enough effect; inconclusive = small, poorly fitted or top-dose-only effect; inactive = flat fitted curve, though single readings scatter.

On to `CCOC(=O)c1ccc(OC(=O)CCCCCN=C(N)N)cc1`, for which the Z-AUC in experiment [1] was 1.08 (inactive); in [1] (setting [21]), 1.13; in [1] (measured here: PEO4 Z-AUC), 0.861. For the same molecule, the figures for the z-score in experiment [2] (setting [22]), in [2] (setting [23]) and in experiment [2] (setting [24]) were 0.377, 0.137 and -0.125, respectively. Besides, the activity, negative = inhibition was -3.04% (inactive) in experiment [3] (at 12.8 µM (top of the series), parasite line A) and 4.29% (inactive) in experiment [3] (setting [25]). Also, the Potency in experiment [4] is 3.55 µM (active). Also, the Potency result in experiment [5], in experiment [6], in [7], in experiment [8], in experiment [9] and in [10] was “inactive” throughout. For the same molecule, the Potency entry in experiment [11], in [12], in [13], in experiment [14], in experiment [15] and in experiment [16] was “inactive” in each case. Besides, the Potency entry in experiment [17] was “inactive”.

With `O=C(O)c1cn(C2CC2)c2cc(N3CCNCC3)c(F)cc2c1=O`, the Z-AUC in [1] was 0.135 (inactive); in experiment [1] (setting [21]), 0.154; in experiment [1] (measured here: PEO4 Z-AUC), 0.682. The results for the z-score in experiment [2] (setting [22]), in experiment [2] (setting [23]) and in experiment [2] (setting [24]) were 1.77, 0.661 and 1.11, respectively. The activity, negative = inhibition in experiment [3] (setting [25]) was -28.9% (inactive). In addition, the Potency entry in [18], in experiment [19], in experiment [8], in experiment [20] and in experiment [16] was “inactive” each time. Besides, the Potency in [4] was 3.16 µM (active).

For `CCCCS(=N)(=O)CCC(N)C(=O)O` (centres undefined), the Z-AUC in experiment [1] is -0.0852 (inactive); in experiment [1] (setting [21]) it was 0.0714; in [1] (measured here: PEO4 Z-AUC) it was 0.126. In addition, the z-score in experiment [2] (setting [22]) is 0.217; in experiment [2] (setting [23]) it was 0.527; in [2] (setting [24]) it was 0.0952.

For `O=P(O)(O)C(O)(Cc1cccnc1)P(=O)(O)O`, the Z-AUC in [1] was 0.331 (inactive); in experiment [1] (setting [21]) it was 0.503; in experiment [1] (measured here: PEO4 Z-AUC), 0.956. The values for the z-score in [2] (setting [22]), in experiment [2] (setting [23]) and in [2] (setting [24]) were 0.388, 0.644 and 0.537, respectively. Also, the values for the activity, negative = inhibition in experiment [3] (setting [26]) and in experiment [3] (setting [27]) were 11.1% (inactive) and 6.62% (inactive), respectively. The Potency entry in experiment [18], in experiment [4], in experiment [5], in experiment [6], in experiment [19] and in [7] was “inactive” throughout. Further, the Potency entry in experiment [8], in experiment [9], in [20], in [10], in experiment [11] and in [12] was “inactive” throughout. Moreover, the Potency entry in experiment [14], in [15], in [16] and in experiment [17] was “inactive” each time.

With `CN(CCOc1ccc(CC2SC(=O)NC2=O)cc1)c1ccccn1` (centres undefined), the Z-AUC in experiment [1] was 0.844 (inactive); in experiment [1] (setting [21]), 0.498; in experiment [1] (measured here: PEO4 Z-AUC) it was 0.826. Moreover, the values for the z-score in experiment [2] (setting [22]), in experiment [2] (setting [23]) and in experiment [2] (setting [24]) were 1.36, 0.588 and 0.764, respectively. Besides, the activity, negative = inhibition in experiment [3] (setting [26]) was -1.7% (inactive); in experiment [3] (setting [27]), -10% (inactive). In addition, the Potency result in experiment [18], in experiment [4], in experiment [5], in experiment [6], in experiment [19] and in experiment [7] was “inactive” in each case. Further, the Potency result in experiment [8], in experiment [9], in experiment [20], in [10], in [11] and in [12] was “inactive” throughout. The Potency entry in experiment [13], in experiment [14], in experiment [15], in experiment [16] and in experiment [17] was “inactive” each time.

Consider `CN(C)CCc1c[nH]c2ccc(CS(=O)(=O)N3CCCC3)cc12`, for which the Z-AUC is 1.7 (inactive) in experiment [1], 1.58 in experiment [1] (setting [21]) and 1.04 in experiment [1] (measured here: PEO4 Z-AUC). The z-score in experiment [2] (setting [22]) was -0.684; in [2] (setting [23]), -0.106; in [2] (setting [24]), 0.603. In addition, the activity, negative = inhibition is -2.84% (inactive) in experiment [3] (setting [26]) and -4.67% (inactive) in experiment [3] (setting [27]). Also, the Potency entry in [18], in experiment [4], in [5], in experiment [6], in [19] and in experiment [7] was “inactive” each time. In addition, the Potency entry in experiment [8], in [9], in experiment [20], in [10], in experiment [11] and in experiment [12] was “inactive” in each case. Also, the Potency entry in experiment [14], in experiment [15], in experiment [16] and in experiment [17] was “inactive” in each case.
